Bioassay records deposited in PubChem by National Center for Advancing Translational Sciences (NCATS).
JMJD2A Tudor: inhibitors of human JMJD2A Tudor domain; AID 504339; O75164; AlphaScreen JMJD2A-Tudor / H3K4me3 peptide binding; actives 4.4% (n = 390,000); Potency, µM (doses to about 114 µM), inactives show at the top dose activity change, negative = inhibition, most hits filed as inhibitors; also: % is scaled to controls: 0 for no effect and ±100 for the full control effect; nearly all actives have a fitted effect of over 50% in size
ALOX12 inh: ALOX12 (human) lipoxygenase inhibition | P18054 | Potency, µM (doses to about 108 µM), for inactives: at the top dose activity change, negative = inhibition, most hits filed as inhibitors | purified 12hLO, xylenol orange hydroperoxide absorbance | actives 1.1% (n = 580,000); also: % is scaled to controls: 0 for no effect and ±100 for the full control effect
Target sequence (P18054 whole entry, looked up): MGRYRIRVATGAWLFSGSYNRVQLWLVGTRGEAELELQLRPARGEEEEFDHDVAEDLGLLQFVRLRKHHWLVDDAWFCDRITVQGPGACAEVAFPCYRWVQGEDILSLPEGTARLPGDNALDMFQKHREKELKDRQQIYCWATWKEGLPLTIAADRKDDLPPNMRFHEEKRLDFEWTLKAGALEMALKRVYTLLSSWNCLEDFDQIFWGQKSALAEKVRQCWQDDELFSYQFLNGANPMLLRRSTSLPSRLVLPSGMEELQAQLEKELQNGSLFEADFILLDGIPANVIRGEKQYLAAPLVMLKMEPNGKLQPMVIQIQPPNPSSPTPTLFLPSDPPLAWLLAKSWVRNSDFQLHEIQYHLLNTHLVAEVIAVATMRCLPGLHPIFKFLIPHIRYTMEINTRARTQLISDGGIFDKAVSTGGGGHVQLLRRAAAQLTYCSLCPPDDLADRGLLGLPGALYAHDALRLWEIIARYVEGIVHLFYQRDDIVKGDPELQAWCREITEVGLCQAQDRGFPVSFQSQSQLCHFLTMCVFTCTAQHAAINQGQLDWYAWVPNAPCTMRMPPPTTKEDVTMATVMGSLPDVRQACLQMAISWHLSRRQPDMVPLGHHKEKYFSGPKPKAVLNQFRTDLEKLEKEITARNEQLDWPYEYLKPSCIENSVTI
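Hydroperoxide product was detected by ferrous iron/xylenol orange as the 573 to 405 nm absorbance ratio. Arachidonic acid at 40 uM (final) was turned over for 30 min at room temperature by 150 nM human 12hLO, pH 7.0 Hepes buffer, after 15 min compound preincubation.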
HP1b chromo inh: blocks HP1-beta chromodomain binding to methylated histone tails; P83916; Potency, µM (doses to about 114 µM), inactives show at the top dose activity change, negative = inhibition, usual class: inhibitors; AID 540317; actives 0.56% (n = 390,000); AlphaScreen HP1-beta / biotin-H3K9me3 peptide binding; also: nearly all actives have a fitted effect of over 70% in size
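AlphaScreen: HP1-beta (50 nM) preformed 30 min with biotin-H3(1-18)K9me3 peptide (50 nM) in PBS pH 7.4, 0.01% Tween-20. Compound added for 30 min at RT, then streptavidin donor/nickel chelate acceptor beads (10 ug/mL) for 30 min.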
BAZ2B inh: BAZ2B (human) inhibition. Potency, µM (doses to about 114 µM), without a hit: at the top dose activity change, negative = inhibition, usual class: inhibitors. actives 4.4% (n = 360,000). AlphaScreen BAZ2B-H3K14Ac peptide displacement. Q9UIF8; also: % is scaled to controls: 0 for no effect and ±100 for the full control effect; nearly all actives have a fitted effect of over 60% in size
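BAZ2B 50 nM plus b-H3(5-23)K14Ac 50 nM, PBS pH 7.4/0.01% Tween-20, 30 min RT; compound added (max 110 uM), 30 min RT; streptavidin donor/Ni-chelate acceptor beads 10 ug/mL final, 20 min dark; AlphaScreen read.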
G9a block: G9a (human) methyltransferase inhibition; actives 8.8% (n = 350,000); Potency, µM (top dose mostly 102 µM), for the others: at the top dose activity, negative = inhibition, hits mostly inhibitors; G9a H3K9 monomethylation, AlphaScreen, 2 h; Q96KQ7; also: % is scaled to controls: 0 for no effect and ±100 for the full control effect; nearly all actives have a fitted effect of over 75% in size
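AlphaScreen detection with an anti-monomethyl H3K9 antibody quantified product after a 2 h room-temperature reaction containing 500 nM biotinylated H3K9 peptide, 20 µM SAM and 20 nM enzyme, which had been preincubated 15 min with compound.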
Sfp inh: inhibitors of Bacillus subtilis Sfp phosphopantetheinyl transferase. Q9F4F7. Biochemical Sfp PPTase activity, qHTS. Potency, µM, for the others: largest response in the series, negative = inhibition, hits mostly inhibitors. actives 3.5% (n = 310,000);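 also: the enzyme is Sfp with the accession as filed and its product quenches rhodamine fluorescence; 0% = enzyme reaction without inhibitor and -100% = no enzyme wells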
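Sfp 15 nM + cpd, 15 min RT; start w/ rhodamine-CoA 5 uM, BHQ-2-YbbR 12.5 uM (final); 50 mM Hepes pH 7.6, 10 mM MgCl2, 0.01% NP-40, 0.01% BSA; read 525/598 nm at 0 and 30 min.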
* marks the source's active call; other numbers are inactive results; ? = inconclusive; . = no result shown; ! = a repeat was not active; [ ] = remark or other dose. Shown are actives, neighbours in structure and some others; about 8.7% of the full set was active somewhere. Calls follow the shape of the dose curve; as a rule, active = well fitted curve in the direction sought with a large enough effect; inconclusive = small, poorly fitted or top-dose-only effect, or another doubt; inactive = no such curve, though single readings can be large; an effect the other way counts as inactive or inconclusive. Potency is read from the fitted curve at half-maximal effect.

SMILES	JMJD2A Tudor	ALOX12 inh	HP1b chromo inh	BAZ2B inh	G9a block	Sfp inh
CCCCCC(=O)OCC	.	1%[176 µM]	.	.	.	.
CC(=O)Nc1ccc(NS(=O)(=O)c2ccc3c(c2)oc(=O)n3C)cc1	6%	8.9µM*	39%	11%	34%	12%
c1cc(Nc2ncnc3sc4c(c23)CCC4)ccn1	-16%	9%	13%	-1%	-22%	10%
O=C1CCCc2c1cc(-c1ccccc1)n2-c1ccccc1	40µM*	11%	?	25µM*	45µM*	14%
CC(=O)c1ccc(OCCCC(=O)Nc2ccc3c(C)cc(=O)oc3c2)cc1	.	-20%	.	.	.	.
C/C(=N\N1CCN(C2c3ccccc3-c3ccccc32)CC1)c1cccnc1	?	-19%	-21%	?	20%[0.501 µM]	-12%
CCOc1ccccc1NC(=O)N1CCCCCCN(C)C(=O)[C@H]2CCC[C@H]21	.	63%	.	.	.	.
COCC1CN(C(C)=O)CC12CCN(C(=O)c1ccc(F)cc1F)CC2 (stereo unspecified)	.	-4%	.	.	.	.
NS(=O)(=O)c1ccc(NC(=O)CSc2cn[nH]n2)cc1	-6%	0%	48%	-3%	45µM*	12%
CN(C)c1ccc(O)c2c1CC1CC3[C@@H](N(C)C)C(=O)C(C(N)=O)=C(O)[C@]3(O)C(=O)C1=C2O (stereo partly specified)	-12%	?	26%	3.5µM*	10µM*	-12%
Cc1ccc(C(=O)NC(=S)Nc2ccc(N3CCOCC3)cc2)c(C)c1	?	7.9µM*	?	22µM*	.	-8%
CCCCCCN(CCC(=O)NCCC)C(=O)c1ccoc1	.	35%	.	.	.	.
CCCCNc1cc(N2CCN(C3CCCCC3)CC2)c2noc3c2c1C(=O)c1ccccc1-3	?	13%	-22%	5µM*	?	.
COc1cccc(CCC(=O)N2CCC(Cc3nc(C4CC4)n[nH]3)CC2)c1	.	37%	.	.	.	.
O=C(CCN1C(=O)/C(=C/c2ccc3c(c2)OCO3)SC1=S)Nc1ccc(C(=O)O)cc1	45µM*	?	?	35µM*	21%[2.33 µM]	-7%
CCCN(CCC)C(=O)Cc1coc2ccc3ccccc3c12	7%	-8%	34%	-4%	50µM*	18%
Cc1cc(C)n(-c2nc(C(=O)O)cs2)n1	-7%	-11%	17%	?	50µM*	10%
CCOc1cccc(C2C(C(=O)c3ccc(C)o3)=C(O)C(=O)N2Cc2ccncc2)c1 (stereo unspecified)	?	?	26%	?	-2%[12.7 µM]	?
CC(=O)Nc1ccc(NC(=O)Cn2cc3c(n2)CCCCC3)cc1	-17%	-13%	38%	-35%	16µM*	.
O=C(NCCc1nc(-c2ccccc2)cs1)C1CC(=O)N(c2n[nH]c3ccccc23)C1 (stereo unspecified)	.	3%	.	.	.	.
O=C(NN=Cc1c(O)ccc2ccccc12)c1ccncc1	79µM*	?	24%	.	.	.
C=C(C)C(=O)Nc1cccc(C2=NOC3(C2)C[C@@H](C(N)=O)N(C(=O)CCCCC)C3)c1 (stereo partly specified)	1.8µM*	-7%	1.6µM*	1.4µM*	?	11%
COc1ccccc1CCC(=O)N1C[C@@H](C)[C@](O)(C2CC2)C1	.	77%	.	.	.	.
Cc1ccc(/C=C/C(=O)c2ccccc(=O)c2O)cc1C	79µM*	45µM*	?	71µM*	28µM*	?
CCCCNCCCOc1cccc(Cl)c1	-6%	-32%	18%	6%	24%[12.7 µM]	9%
SMILES	JMJD2A Tudor	ALOX12 inh	HP1b chromo inh	BAZ2B inh	G9a block	Sfp inh
CC(C)CSc1n[nH]c(N)n1	-14%	-13%	0%	-7%	13%	4%
OCCN(Cc1ccccc1)CC(O)COc1ccc(-c2ccccc2)cc1 (stereo unspecified)	-34%	?	45%	?	-8%[12.7 µM]	50µM*
O=C1c2c([N+](=O)[O-])cc([N+](=O)[O-])cc2S(=O)N1Cc1ccccc1 (stereo unspecified)	89µM*	?	?	45µM*	0.89µM*	50µM*
CCOCCn1nc(C)cc1C(=O)N1CCC2(CC(=O)NC2=O)C1 (stereo unspecified)	.	44%	.	.	.	.
CS(=O)(=O)n1nc(-c2ccc(Cl)cc2)nc1N	-12%	38%	-9%	-5%	.	4%
N#CC1=C(N)N(c2cccc(C(F)(F)F)c2)C2=C(C(=O)CCC2)C12C(=O)Nc1ccc(F)cc12 (stereo unspecified)	.	31%	.	.	.	.
Cc1cc2cc(NS(=O)(=O)c3ccccc3)ccc2[nH]1	.	-29%	.	.	.	.
Cc1cc(C)c(S(=O)(=O)N2CCN(C(=O)N3CCCCC3)CC2)c(C)c1	-7%	19%	20%	4%	17%	-7%
Cc1cccc(OC(C)C(=O)NOCc2ccccc2)c1C (stereo unspecified)	.	-18%	.	.	.	.
NC(=O)c1ccc(Cc2ncc(C(F)(F)F)cc2Cl)s1	-4%	?	47%	4%	-46%[59 µM]	-5%
NC(=O)C(c1ccccc1)c1ccccc1	.	83%	.	.	.	.
CC(C)NS(=O)(=O)c1ccc(C(=O)NCc2ccc(-c3nc4ccccc4s3)o2)cc1	.	25µM*	.	.	.	.
CCCn1c(C)c(CC(=O)NC(C)Cn2cccn2)c2c1CC(C)(C)CC2=O (stereo unspecified)	.	60%	.	.	.	.
Cc1csc(Nc2ccc3c(n2)CN(Cc2ccc(F)cc2)C(=O)CO3)n1	.	32%[176 µM]	.	.	.	.
O=C(O)c1ccccn1	4µM*	25%	27%	2.8µM*	0.56µM*!	25µM*
CN1CCN(Cc2ccc(Nc3cnc4ccc(-n5ccnc5)nn34)cc2)CC1	.	9%[176 µM]	.	.	.	.
CN(C)S(=O)(=O)c1cc(NC(=O)CN2CCN(c3ccc(O)cc3)CC2)ccc1Cl	-14%	?	5%	?	4µM*	-99%
CCOc1cc(/C=C(\C#N)C(=O)Nc2cccc(C(=O)O)c2)ccc1OCc1ccccc1Cl	56µM*	3%	-25%	50µM*	50µM*	?
Cc1ccc(-n2c(SCC(=O)N3Cc4ccccc4CC3C(=O)O)nnc2-c2cccnc2)c(C)c1 (stereo unspecified)	-3%	-29%	56%	13%	45µM*	11%
CCOC(=O)CSC1=NC(=O)/C(=C\c2ccc(Cl)cc2)S1	?	45µM*	14%	-33%	35µM*	?
CCCN1CCC(=NNC(=O)c2ccc(Br)o2)CC1	-23%	15%	22%	-2%[57.1 µM]	-6%	22%
c1ccc(-c2oc3ncnc(NCCCn4ccnc4)c3c2-c2ccccc2)cc1	56µM*	.	?	25µM*	?	?
CCOC(=O)C1CCCN(c2c(NCCCN(C)c3ccccc3)c(=O)c2=O)C1 (stereo unspecified)	-13%	?	34%	0%	56µM*	-1%
